Measurements reported in the supplement of paper PMC9492666.
Counter-ions that a name gives are not always drawn.

Legend:
Details in all cases: 72 h
[1] = system: HCC1937; assay: relative cell viability, compound alone, vs DMSO (fraction of DMSO control); higher = less growth inhibition
[2] = system: MDA-MB-231; assay: as above
[3] = system: HCC1937; assay: relative cell viability, compound + RSL3, vs DMSO (fraction of DMSO control); higher = less growth inhibition
[4] = system: MDA-MB-231; assay: as above
[5] = system: HCC1937; assay: relative cell viability, compound + erastin, vs DMSO (fraction of DMSO control); higher = less growth inhibition
[6] = system: MDA-MB-231; assay: as above
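Wherever relative cell viability, compound + RSL3, vs DMSO is given: breast cancer cell viability read out with the CCK-8 kit after co-treatment of each compound with the ferroptosis inducer RSL3.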
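Wherever relative cell viability, compound + erastin, vs DMSO is given: viability read by CCK-8 kit in 96-well plates, part of a combination screen pairing lipid-metabolism-targeting compounds with erastin.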
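Wherever relative cell viability, compound alone, vs DMSO is given: viability read out with the CCK-8 kit in 96-well plates, screening a set of 303 compounds acting on lipid metabolism targets.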

`O=C(Oc1ccc([N+](=O)[O-])cc1)N1CCC(C(O)(c2ccc3c(c2)OCO3)c2ccc3c(c2)OCO3)CC1` gave a relative cell viability [1] of 0.911 and a relative cell viability [2] of 0.901.
`C/C=C/c1cc(OC)c(OC)cc1OC` [alpha-Asarone] gave a relative cell viability [1] of 0.855 and a relative cell viability [2] of 0.976.
`COc1ccc(CN2CCNCC2)c(OC)c1OC` [Trimetazidine dihydrochloride] + COC(=O)c1ccc([C@H]2c3[nH]c4ccccc4c3C[C@H](C(=O)OC)N2C(=O)CCl)cc1 [RSL3] gave a relative cell viability [3] of 0.782 and a relative cell viability [4] of 0.607.
`CC(C)=CCC[C@](C)(O)[C@H]1CC[C@]2(C)[C@@H]1[C@H](O)C[C@@H]1[C@@]3(C)CC[C@H](O)C(C)(C)[C@@H]3[C@@H](O[C@@H]3O[C@H](CO)[C@@H](O)[C@H](O)[C@H]3O)C[C@]12C` [Ginsenoside Rh1] showed a relative cell viability [1] of 1.09 and a relative cell viability [2] of 1.03.
In the case of `C/C=C/c1cc(OC)c(OC)cc1OC` [alpha-Asarone] + COC(=O)c1ccc([C@H]2c3[nH]c4ccccc4c3C[C@H](C(=O)OC)N2C(=O)CCl)cc1 [RSL3], the relative cell viability [3] is reported as 0.452 and the relative cell viability [4] is reported as 0.541.
`Cc1cc(SCc2sc(-c3ccc(C(F)(F)F)c(F)c3)nc2C)ccc1OCC(=O)O` + COC(=O)c1ccc([C@H]2c3[nH]c4ccccc4c3C[C@H](C(=O)OC)N2C(=O)CCl)cc1 [RSL3] was tested, and the relative cell viability [3] was 0.59 and the relative cell viability [4] was 0.668.
Compound `Cc1cc(SCc2sc(-c3ccc(C(F)(F)F)cc3)nc2C)ccc1OCC(=O)O` + CCOc1ccccc1-n1c(C(C)N2CCN(C(=O)COc3ccc(Cl)cc3)CC2)nc2ccccc2c1=O [erastin] has a relative cell viability [5] of 0.529 and a relative cell viability [6] of 0.558.
Work on `O=C(CBr)c1ccc(O)cc1` [PTP Inhibitor I] yielded a relative cell viability [1] of 1.17 and a relative cell viability [2] of 0.937.
For `O=C(NCCN1CCC2(CC1)C(=O)NCN2c1ccccc1)c1ccc2ccccc2c1`, the relative cell viability [1] was 0.491 and the relative cell viability [2] was 0.689.
`Cc1cc(SCc2sc(-c3ccc(C(F)(F)F)c(F)c3)nc2C)ccc1OCC(=O)O` showed a relative cell viability [1] of 1.21 and a relative cell viability [2] of 0.892.
Work on `O=C(Oc1ccc([N+](=O)[O-])cc1)N1CCN(Cc2cccc(Oc3ccccc3)c2)CC1` + COC(=O)c1ccc([C@H]2c3[nH]c4ccccc4c3C[C@H](C(=O)OC)N2C(=O)CCl)cc1 [RSL3] yielded a relative cell viability [3] of 0.673 and a relative cell viability [4] of 0.473.
`C=C(C)[C@@H]1CCC2=CC(=O)C[C@@H](C)[C@]2(C)C1` [Nootkatone] + CCOc1ccccc1-n1c(C(C)N2CCN(C(=O)COc3ccc(Cl)cc3)CC2)nc2ccccc2c1=O [erastin] was tested, and the relative cell viability [5] was 0.577 and the relative cell viability [6] was 0.706.
`COC(=O)N(CC(=O)O)Cc1cccc(OCc2nc(-c3ccc(Cl)cc3)oc2C)c1` + CCOc1ccccc1-n1c(C(C)N2CCN(C(=O)COc3ccc(Cl)cc3)CC2)nc2ccccc2c1=O [erastin] gave a relative cell viability [5] of 0.734 and a relative cell viability [6] of 0.627.
Compound `C[C@]12CC[C@@H](O)C[C@@H]1CC[C@@H]1[C@@H]2CC[C@]2(C)C(=O)CC[C@@H]12` [Androsterone] + COC(=O)c1ccc([C@H]2c3[nH]c4ccccc4c3C[C@H](C(=O)OC)N2C(=O)CCl)cc1 [RSL3] has a relative cell viability [3] of 0.919 and a relative cell viability [4] of 0.658.
In the case of `O=C(CBr)c1ccc(O)cc1` [PTP Inhibitor I] + COC(=O)c1ccc([C@H]2c3[nH]c4ccccc4c3C[C@H](C(=O)OC)N2C(=O)CCl)cc1 [RSL3], the relative cell viability [3] is reported as 0.674 and the relative cell viability [4] is reported as 0.577.
`NNC(=O)c1nn(Cc2ccc(Cl)cc2Cl)c2ccccc12` [Adjudin] + COC(=O)c1ccc([C@H]2c3[nH]c4ccccc4c3C[C@H](C(=O)OC)N2C(=O)CCl)cc1 [RSL3] gave a relative cell viability [3] of 0.557 and a relative cell viability [4] of 0.45.
Compound `C[C@]12CC[C@@H](O)C[C@@H]1CC[C@@H]1[C@@H]2CC[C@]2(C)C(=O)CC[C@@H]12` [Androsterone] has a relative cell viability [1] of 1.33 and a relative cell viability [2] of 1.08.
For `CC(C)=CCC[C@](C)(O)[C@H]1CC[C@]2(C)[C@@H]1[C@H](O)C[C@@H]1[C@@]3(C)CC[C@H](O)C(C)(C)[C@@H]3[C@@H](O[C@@H]3O[C@H](CO)[C@@H](O)[C@H](O)[C@H]3O)C[C@]12C` [Ginsenoside Rh1] + COC(=O)c1ccc([C@H]2c3[nH]c4ccccc4c3C[C@H](C(=O)OC)N2C(=O)CCl)cc1 [RSL3], the relative cell viability [3] was 0.654 and the relative cell viability [4] was 0.679.
`CCC1=N[C@H]2C[C@@]3(C(=O)N(OC)c4ccccc43)[C@H]3CC1[C@@H]2CO3` [Humantenmine] + COC(=O)c1ccc([C@H]2c3[nH]c4ccccc4c3C[C@H](C(=O)OC)N2C(=O)CCl)cc1 [RSL3] was tested, and the relative cell viability [3] was 0.585 and the relative cell viability [4] was 0.679.
With `O=C1C=CC[C@@H]2[C@H]3CCCN4CCC[C@@H](CN12)[C@@H]34` [Sophocarpine] + COC(=O)c1ccc([C@H]2c3[nH]c4ccccc4c3C[C@H](C(=O)OC)N2C(=O)CCl)cc1 [RSL3] the relative cell viability [3] was 0.621 and the relative cell viability [4] was 0.502.
Compound `O=C(Oc1ccc([N+](=O)[O-])cc1)N1CCC(C(O)(c2ccc3c(c2)OCO3)c2ccc3c(c2)OCO3)CC1` + COC(=O)c1ccc([C@H]2c3[nH]c4ccccc4c3C[C@H](C(=O)OC)N2C(=O)CCl)cc1 [RSL3] has a relative cell viability [3] of 0.483 and a relative cell viability [4] of 0.618.
Work on `CCc1c(C(=O)C(N)=O)c2c(OCC(=O)O)cccc2n1Cc1ccccc1` [Varespladib] yielded a relative cell viability [1] of 0.797 and a relative cell viability [2] of 0.842.
For `C[C@@]12C[C@@H](c3ccoc3)OC(=O)[C@@H]1CC[C@]1(C)[C@H]2[C@@H]2C=C[C@@]1(O)C(=O)O2` [Columbin] + COC(=O)c1ccc([C@H]2c3[nH]c4ccccc4c3C[C@H](C(=O)OC)N2C(=O)CCl)cc1 [RSL3], the relative cell viability [3] was 0.564 and the relative cell viability [4] was 0.642.
Compound `O=C1C=CC[C@@H]2[C@H]3CCCN4CCC[C@@H](CN12)[C@@H]34` [Sophocarpine] has a relative cell viability [1] of 0.762 and a relative cell viability [2] of 0.906.
For `COc1ccc(CN2CCNCC2)c(OC)c1OC` [Trimetazidine dihydrochloride], the relative cell viability [1] was 1.09 and the relative cell viability [2] was 0.823.
`O=C(NCCN1CCC2(CC1)C(=O)NCN2c1ccccc1)c1ccc2ccccc2c1` + COC(=O)c1ccc([C@H]2c3[nH]c4ccccc4c3C[C@H](C(=O)OC)N2C(=O)CCl)cc1 [RSL3] gave a relative cell viability [3] of 0.229 and a relative cell viability [4] of 0.51.
`C[C@@]12C[C@@H](c3ccoc3)OC(=O)[C@@H]1CC[C@]1(C)[C@H]2[C@@H]2C=C[C@@]1(O)C(=O)O2` [Columbin] showed a relative cell viability [1] of 0.968 and a relative cell viability [2] of 1.06.
For `CCC(=O)Nc1cccc(Oc2nc(Nc3ccc(N4CCN(C)CC4)cc3OC)ncc2Cl)c1` + CCOc1ccccc1-n1c(C(C)N2CCN(C(=O)COc3ccc(Cl)cc3)CC2)nc2ccccc2c1=O [erastin], the relative cell viability [5] was 0.255 and the relative cell viability [6] was 0.795.
`NNC(=O)c1nn(Cc2ccc(Cl)cc2Cl)c2ccccc12` [Adjudin] gave a relative cell viability [1] of 0.767 and a relative cell viability [2] of 0.757.
With `O=C(O)Cc1cccc(OCCCN(Cc2cccc(C(F)(F)F)c2Cl)CC(c2ccccc2)c2ccccc2)c1` + CCOc1ccccc1-n1c(C(C)N2CCN(C(=O)COc3ccc(Cl)cc3)CC2)nc2ccccc2c1=O [erastin] the relative cell viability [5] was 0.855 and the relative cell viability [6] was 0.478.
`COc1ccc(N(C(=O)Nc2c(C)cccc2C)c2cc(Nc3ccc(N4CCN(C)CC4)cc3)ncn2)c(OC)c1` + CCOc1ccccc1-n1c(C(C)N2CCN(C(=O)COc3ccc(Cl)cc3)CC2)nc2ccccc2c1=O [erastin] was tested, and the relative cell viability [5] was 0.553 and the relative cell viability [6] was 0.852.
For `COc1ccc(Nc2ccn(-c3ccccc3)n2)cc1` + CCOc1ccccc1-n1c(C(C)N2CCN(C(=O)COc3ccc(Cl)cc3)CC2)nc2ccccc2c1=O [erastin], the relative cell viability [5] was 0.686 and the relative cell viability [6] was 0.902.
For `CC(C)=CCC[C@](C)(O)[C@H]1CC[C@]2(C)[C@@H]1[C@H](O)C[C@@H]1[C@@]3(C)CC[C@H](O)C(C)(C)[C@@H]3[C@@H](O)C[C@]12C` [(20S)-Protopanaxatriol] + CCOc1ccccc1-n1c(C(C)N2CCN(C(=O)COc3ccc(Cl)cc3)CC2)nc2ccccc2c1=O [erastin], the relative cell viability [5] was 0.772 and the relative cell viability [6] was 0.397.
For `C[C@@H]1OCC2(CCN(c3cnc(Sc4ccnc(N)c4Cl)c(N)n3)CC2)[C@@H]1N` + CCOc1ccccc1-n1c(C(C)N2CCN(C(=O)COc3ccc(Cl)cc3)CC2)nc2ccccc2c1=O [erastin], the relative cell viability [5] was 0.553 and the relative cell viability [6] was 0.732.
`C/C=C(\CC[C@@H](C)[C@H]1CC[C@H]2[C@@H]3CC=C4C[C@@H](O)CC[C@]4(C)[C@H]3CC[C@]12C)C(C)C` [Fucosterol] + CCOc1ccccc1-n1c(C(C)N2CCN(C(=O)COc3ccc(Cl)cc3)CC2)nc2ccccc2c1=O [erastin] showed a relative cell viability [5] of 0.685 and a relative cell viability [6] of 0.881.
`O=C(O)/C=C/c1ccc(O)c(O)c1` [Caffeic Acid] + CCOc1ccccc1-n1c(C(C)N2CCN(C(=O)COc3ccc(Cl)cc3)CC2)nc2ccccc2c1=O [erastin] was tested, and the relative cell viability [5] was 0.777 and the relative cell viability [6] was 0.979.
With `COc1ccc(C2(CNC(=O)c3ccc(NC(=O)c4ccco4)cc3)CCOCC2)cc1` + CCOc1ccccc1-n1c(C(C)N2CCN(C(=O)COc3ccc(Cl)cc3)CC2)nc2ccccc2c1=O [erastin] the relative cell viability [5] was 0.518 and the relative cell viability [6] was 0.728.
`O=C(CN1CCN(C(=O)c2ccco2)CC1)Nc1cc(C(F)(F)F)ccc1Cl` + CCOc1ccccc1-n1c(C(C)N2CCN(C(=O)COc3ccc(Cl)cc3)CC2)nc2ccccc2c1=O [erastin] showed a relative cell viability [5] of 0.638 and a relative cell viability [6] of 0.463.
Compound `C[C@H]1N=C(N(C)C)N=C(N)N1` [Imeglimin hydrochloride] + CCOc1ccccc1-n1c(C(C)N2CCN(C(=O)COc3ccc(Cl)cc3)CC2)nc2ccccc2c1=O [erastin] has a relative cell viability [5] of 0.69 and a relative cell viability [6] of 0.695.
For `CC(C)c1cc(C(C)C)c(CC(=O)NS(=O)(=O)Oc2c(C(C)C)cccc2C(C)C)c(C(C)C)c1` [Avasimibe] + CCOc1ccccc1-n1c(C(C)N2CCN(C(=O)COc3ccc(Cl)cc3)CC2)nc2ccccc2c1=O [erastin], the relative cell viability [5] was 0.508 and the relative cell viability [6] was 0.791.
In the case of `COc1ccc(-c2c[nH]c3nccc(-c4ccsc4)c23)c(OC)c1` + CCOc1ccccc1-n1c(C(C)N2CCN(C(=O)COc3ccc(Cl)cc3)CC2)nc2ccccc2c1=O [erastin], the relative cell viability [5] is reported as 0.675 and the relative cell viability [6] is reported as 0.834.
